Bioassay records as filed in PubChem.
Shiga toxin inh – blocks Shiga toxin action in Vero cells; AID 2315; Vero cells, Shiga toxin protein synthesis inhibition reporter; hit rate 9.2% among 290,000; inhibition, % at 38.7 µM; in the data active = inhibition mostly above about 28%, no sharp cut-off; inactive = mostly below about 43%; also: 0% is about no effect
Cycloheximide cs – counter-screen for Shiga toxin inhibitors: cycloheximide protein synthesis inhibition; cell reporter, cycloheximide protein synthesis inhibition counterscreen; max response, %; hit rate 12% among 300,000; AID 2314; in the data active = max response mostly above about 13%, no sharp cut-off; inactive = mostly below about 14%; also: read at 38.3 µM for the half of the compounds with a filed dose; 0% is about no effect
HCMV antiviral – blocks human cytomegalovirus replication | HFF cells, HCMV-luciferase reporter, 72 h; stronger effect = lower value | activity change, negative = inhibition, % at 57.5 µM | hit rate 4.5% among 410,000; in the data active = activity change below about -60%; inconclusive = no clear call, values can overlap the other calls; inactive = above about -39%; also: % is scaled to controls: 0 for no effect and ±100 for the full control effect
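Cell-based, HFFs, 1000 cells/well, 16 h 37C; cpds in DMSO + HCMV-luc, MOI 1 PFU/cell; 72 h 37C; OneGlo luminescence after 5 min RT; norm. to buffer vs Salinomycin 10uM.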
Pf growth 48h – P. falciparum growth inhibition at 48 hours (one generation); AID 504832; hit rate 5.9% among 310,000; P. falciparum luciferase growth in erythrocytes, 48 h; Potency, µM (titrated, usually from 28.7 µM), for inactives: at the top dose activity change, negative = inhibition, most hits filed as inhibitors; also: potency is read from the fitted curve at half-maximal effect; % is scaled to controls: 0 for no effect and ±100 for the full control effect
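Here the parasites carry a stable luciferase gene and grow inside erythrocytes in Albumax-based RPMI medium with compound for one erythrocytic cycle. Activity is scored as loss of luminescent signal.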
Pf growth 96h – P. falciparum growth inhibition at 96 hour, primary screen for plastid delayed-death inhibitors; P. falciparum luciferase reporter growth, 96 h; Potency, µM (highest dose often 28.7 µM), for inactives: at the top dose activity change, negative = inhibition, actives largely listed as inhibitors; hit rate 6.9% among 320,000; AID 504834; also: potency is read from the fitted curve at half-maximal effect; % is scaled to controls: 0 for no effect and ±100 for the full control effect
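Luminescence readout: decreased luciferase signal marks inhibited growth of reporter-expressing P. falciparum in infected red cells (2% hematocrit, 0.05% parasitemia final), exposed to compound two generations (96 h, 37 C, 5% CO2).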
* = called active by the depositor; ? = inconclusive; . = not tested or not shown; [ ] = dose if it differs, or a comment. Compounds with a hit are over-represented: about 20% of the library has one in this group of screens. Unless noted, calls follow the shape of the dose curve; as a rule, active = well fitted inhibition curve with a large enough effect; inconclusive = small, poorly fitted or top-dose-only effect, or another doubt; inactive = no such curve, though single readings can be large or run the other way.

SMILES	Shiga toxin inh	Cycloheximide cs	HCMV antiviral	Pf growth 48h	Pf growth 96h
O=C(Nc1sc2c(c1C(=O)O)CCC2)c1ccc(F)cc1	37*	8	31	68%	21%
CCCc1nc2sc3ccccc3c(=O)c2c(=O)n1Cc1ccc(OC)cc1	26	-1	-9	?	10µM*
COc1ccc(NC(=O)COc2ccc(S(=O)(=O)N3CCOCC3)cc2C)cc1OC	24	-2	?	-3%	?
COc1c(C(=O)Nc2nccs2)ccc2ccccc12	93*	38*	46	120%	467%
COc1cc([N+](=O)[O-])ccc1NC(=O)/C=C\C(=O)O	-15	3	24	-10%	-2%
O=C(OCCN1C(=O)c2ccccc2C1=O)c1ccc(S(=O)(=O)N2CCCCCC2)cc1	-7	-2	15	-11%	3%[5.75 µM]
O=C(Nc1ccc(C(=O)N2CCC(O)(c3ccc(Cl)c(C(F)(F)F)c3)CC2)cc1)c1ccc(Br)o1	.	.	?	?	13µM*
Cc1nn(CC(=O)NCc2ccco2)c(=O)c2nn(-c3ccccc3)c(C)c12	.	.	8	.	.
COc1cc2c(cc1NC(=S)Nc1cccc3ccccc13)oc1ccccc12	103*	35*	26	-28%	.
Cc1ccc(SCC(=O)NCCc2ccccc2)cc1	18	14*	0	20%	?
COc1cccc(-n2c(=O)c3c4c(sc3n(Cc3ccc(C)cc3)c2=O)CCCC4)c1	.	.	6	.	.
O=C(CC(=O)c1ccccc1)Nc1ccc(Cl)cc1	80*	36*	-29	34%	23%
CC1CN(c2ccc([N+](=O)[O-])cc2F)CCN1C(=O)c1ccco1 (configuration not stated)	-18	-1	?	-8%	32%
Cc1cc2nc(C)c(-c3nc4ccccc4[nH]3)nc2cc1C	.	.	20	.	.
Cc1cc(S(=O)(=O)Nc2nc(CN3CCOCC3)nc3sc4c(c23)CCC4)cc(C)c1C	.	.	-8	-3%	5%
CC1=C(C(=O)OCc2ccc3c(c2)OCO3)C(c2cccc([N+](=O)[O-])c2)NC(=O)N1 (configuration not stated)	-18	2	-81*	5%	31%
CCOC(=O)CN1C(=O)S/C(=C/c2cc(C)n(-c3ccccn3)c2C)C1=O	69*	59*	4	.	-57%
CC(=O)NC(=S)Nc1ccc(-c2nc3ccc(C)cc3s2)cc1	80*	27*	89	112%	225%
Cc1sc(NC(=S)NC(=O)c2ccccc2)c(C#N)c1C	.	.	3	.	.
O=C(Nc1ccc(F)cc1)c1ccc(Cn2nc(N3CCN(c4ccccc4)CC3)ccc2=O)o1	.	.	-62*	.	.
O=C(O)CCn1c(SCCOc2ccccc2F)nc2ccccc21	5	18*	-4	?	10µM*
COC(=O)c1ccc2nccnc2c1	5	1	6	10%	19%
O=C(c1cc(-c2ccc(O)cc2)on1)N1CCCCCC1	61*	34*	18	114%	-1%
Cc1ccc(-n2nc(C)c3nc(CCC(=O)Nc4ccc(F)cc4)c(=O)n(C)c32)cc1	.	.	8	.	.
CCOc1ccc(NC(=O)CSc2nnc(-c3cc(C)[nH]n3)n2N)cc1	-4	-3	?	?	?
SMILES	Shiga toxin inh	Cycloheximide cs	HCMV antiviral	Pf growth 48h	Pf growth 96h
COC(=O)C1=C(C)NC(C)=C(C(=O)NCCCN2CCC(c3ccccc3)(c3ccccc3)CC2)C1c1ccc([N+](=O)[O-])cc1 (configuration not stated)	-13	-8	.	.	.
CCN(CC)C(=O)C1CCCN(c2ccc([N+](=O)[O-])cc2)C1 (configuration not stated)	6	2	-36	3%	1.7µM*
CCOC(=O)C1CCN(CC(O)COc2ccc(C(C)=O)cc2)CC1 (configuration not stated)	0	11	.	.	9.3µM*
COc1ccc(C2NC(=O)NC(C)=C2C(=O)OCc2ccc3c(c2)OCO3)cc1OC (configuration not stated)	6	0	33	4.7µM*	484%
COc1cc(CNc2ccc(NC(C)=O)cc2)ccc1OCc1ccccc1C	87*	46*	-27	30%	-2%
CCOC(=O)[C@H]1[C@H]2COc3cc(OC)ccc3[C@@H]2N2C(=O)CN(Cc3ccc(OC)cc3)C(=O)[C@@]12C	.	.	-4	12µM*	?
Cc1ccc(-n2nc3c(=O)n(C(C)C(=O)NCc4ccco4)nc(C)c3c2C)cc1 (configuration not stated)	-4	-3	-26	6%	6%
Cc1ccc(C(=O)Nc2ccccc2C(=O)O)cc1S(=O)(=O)NCc1ccccc1	-6	-1	-10	10%	96%
COc1ccc(C2NC(=S)NC(C)=C2C(=O)Nc2ccccn2)cc1 (configuration not stated)	34*	36*	74	23%	-21%
FC(F)(F)c1cccc(-c2cc(C3CCNCC3)[nH]n2)c1	-9	-2	-72*	.	?
COC(=O)c1ccc(NC(=O)CN2C(=O)CC(c3ccccc3)Sc3ccccc32)cc1 (configuration not stated)	.	.	-8	.	.
c1ccc2c(c1)CCOC2CNCCCN1CCCCC1 (configuration not stated)	-6	-4	3	?	12µM*
CCc1sc(Nc2cccc(C)c2)nc1-c1cc2cccc(OC)c2oc1=O	.	.	-9	.	.
O=C(N/N=C/c1ccncc1)c1cnccn1	46	9	18	-8%	4%
CCOC(=O)C1CCCN(CC(=O)NC2=Nc3ccccc3N=C(C)C2c2ccccc2)C1 (configuration not stated)	-3	2	-36	10µM*	?
Cc1ccccc1N1CCN(C2CCCN(C(=O)c3cc(CC(C)C)nn3C)C2)CC1 (configuration not stated)	-13	-2	-30	?	?
O=C(Nc1cc(Cl)ccc1O)c1cc(-c2ccc3c(c2)OCO3)on1	.	.	77	.	.
O=C(NCC1CCCN1S(=O)(=O)c1cccs1)c1cccc(Cl)c1 (configuration not stated)	.	.	?	?	-8%
CCC(=O)Nc1ccc(OCc2nnc3c4ccccc4c(C)nn23)cc1	-22	-2	-7	?	31%
Cc1cc(O)c2ccccc2c1O	.	.	.	-29%	8.5µM*
CCOCCCNCc1ccc(OC)c(OC)c1	-13	-4	36	13%	?
CC(Cl)=CCn1c(NCCc2ccccc2)nc2c1c(=O)n(C)c(=O)n2C	.	.	-87*	.	.
O=C(COc1cccc(NC(=O)c2ccco2)c1)c1ccccc1	62*	37*	5	72%	?
CCCOc1ccc(C(=O)CCC(=O)NNC(=O)Cn2nc(C)cc2C)cc1	.	.	-14	24%	9%
COc1ccc(C)cc1NC(=O)C(C)N(c1ccc(C)cc1)S(C)(=O)=O (configuration not stated)	-6	-4	-8	?	-8%
CC1Cc2cc(S(=O)(=O)NCc3ccccc3)ccc2N1C(=O)C1CC1 (configuration not stated)	2	26*	-10	26%	?
